Experimental data: PubChem BioAssay AID504339 (National Center for Advancing Translational Sciences (NCATS), 2011)
Out of some 390,000 compounds screened, about 17,000 (4.4%) were called active. Roughly 8% stayed inconclusive and do not appear here. For the sample, actives were picked, then their nearest neighbours and some compounds at random. A number with no mark means an inactive call. Calls come from the whole dose curve; as a rule, active = well fitted inhibition curve with a large enough effect; inconclusive = small, poorly fitted or top-dose-only effect; inactive = no such curve, though single readings can be large or run the other way.

target: Lysine-specific demethylase 4A (Homo sapiens) (UniProt O75164); experiment: qHTS Assay for Inhibitors of JMJD2A-Tudor Domain; settings: AlphaScreen JMJD2A-Tudor / H3K4me3 peptide binding; series mostly up to 114 µM; activity change, negative = inhibition: at the top concentration; note: nearly all actives have a fitted effect of over 50% in size
% is set by controls: 0 for no effect and ±100 for the full control effect; potency is the fitted concentration of half-maximal effect.

Sequence of Lysine-specific demethylase 4A (Homo sapiens) (O75164 whole entry, looked up, the tested form may be a part): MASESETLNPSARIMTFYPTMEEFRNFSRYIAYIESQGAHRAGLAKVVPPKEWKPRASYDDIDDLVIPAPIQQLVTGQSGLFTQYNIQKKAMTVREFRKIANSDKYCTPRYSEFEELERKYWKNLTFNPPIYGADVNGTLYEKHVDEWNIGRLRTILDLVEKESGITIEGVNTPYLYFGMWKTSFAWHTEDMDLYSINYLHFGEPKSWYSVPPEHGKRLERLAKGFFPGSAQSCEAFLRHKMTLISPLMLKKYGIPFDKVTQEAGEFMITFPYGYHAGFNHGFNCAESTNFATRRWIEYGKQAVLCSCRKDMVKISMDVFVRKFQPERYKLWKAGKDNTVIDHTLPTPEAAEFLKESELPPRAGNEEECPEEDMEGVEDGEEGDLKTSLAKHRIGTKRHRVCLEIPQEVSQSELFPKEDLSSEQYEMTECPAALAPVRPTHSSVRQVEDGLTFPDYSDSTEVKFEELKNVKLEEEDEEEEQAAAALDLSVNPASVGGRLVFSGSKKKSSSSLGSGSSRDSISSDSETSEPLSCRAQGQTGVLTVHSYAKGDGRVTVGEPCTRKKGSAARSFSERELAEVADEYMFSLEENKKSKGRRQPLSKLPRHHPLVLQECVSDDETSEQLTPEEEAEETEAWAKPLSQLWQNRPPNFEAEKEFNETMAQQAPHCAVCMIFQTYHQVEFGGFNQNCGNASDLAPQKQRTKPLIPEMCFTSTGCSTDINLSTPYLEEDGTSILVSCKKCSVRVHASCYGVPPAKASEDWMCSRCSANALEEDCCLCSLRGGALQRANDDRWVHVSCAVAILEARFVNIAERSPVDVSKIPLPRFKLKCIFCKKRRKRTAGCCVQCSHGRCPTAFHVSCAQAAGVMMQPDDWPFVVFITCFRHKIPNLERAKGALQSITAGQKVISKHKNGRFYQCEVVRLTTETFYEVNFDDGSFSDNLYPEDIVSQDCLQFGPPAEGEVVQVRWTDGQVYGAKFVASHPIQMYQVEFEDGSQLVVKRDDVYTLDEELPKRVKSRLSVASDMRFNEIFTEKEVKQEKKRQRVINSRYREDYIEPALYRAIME

SMILES | activity change, negative = inhibition | Potency
COc1ccccc1CNC(=O)c1ccccc1NC(=O)c1nsc2ccccc12 | -7.14% | –
O=C(CNS(=O)(=O)c1cccs1)N1CCN(c2ccccc2Cl)CC1 | -18.4% | –
COc1ccc(CCNc2nc(-c3ccc(F)cc3)cc(C(F)(F)F)n2)cc1OC | 6.14% | –
CCOc1cccc(C(=O)Nc2nnc(S(=O)(=O)N(C)c3ccc(C)cc3)s2)c1 | 5.92% | –
CCOc1ccc(N2CC(C(=O)NCc3ccccn3)CC2=O)cc1 (configuration not stated) | -5.52% | –
COc1cc(C(=O)N2CCN(c3ccc(Nc4ccc(C)cc4)nn3)CC2)cc(OC)c1OC | -20.8% | –
COc1ccccc1C(=O)Nc1ccc(OCc2nnc3c4ccccc4c(C)nn23)cc1 | -4.03% | –
COc1ccc(N2CCN(C(=O)CSc3nnc4ncccn34)CC2)cc1 | -19.9% | –
CCC(C)(C)NC(=O)C(c1ccc(OC)cc1)N(C(=O)CCC(=O)Nc1cc(C)on1)c1ccc(OC)cc1OC (configuration not stated) | -17.6% | –
O=C(CN1C(=O)C2C3C=CC(C3)C2C1=O)Nc1nc(-c2ccccn2)cs1 (configuration not stated) | – | 50.1 µM (active)
Cc1c(-c2nc(-c3ccc4c(c3)OCO4)no2)nnn1-c1ccc(Br)cc1F | -11.4% | –
C#CCOCCOCCOCCNc1nc(N2CCN(C(=O)[C@H](C(C)C)n3cc(CCO)nn3)CC2)nc(N2CCN(C(=O)[C@H](C(C)C)n3cc(CCO)nn3)CC2)n1 | -7.69% | –
COc1cccc2c1C(=O)c1c(O)c3c(c(O)c1C2=O)CC(O)(C(C)=NNC(=O)c1ccc(Cl)c(Cl)c1)CC3OC1CC(N)C(O)C(C)O1 (configuration not stated) | – | 50.1 µM (active)
CCC(=O)N1CCc2cc(S(=O)(=O)NC(Cc3ccccc3)C(=O)NCc3ccccc3)ccc21 (configuration not stated) | -1.33% | –
O=C(CN1CCN(C(=O)c2ccco2)CC1)Nc1ccc(Cl)c(C(F)(F)F)c1 | 6.53% | –
O=C(CN1c2ccccc2S(=O)(=O)c2ccccc21)Nc1cccc(C(F)(F)F)c1 | -25.7% | –
CSCCC(NC(=O)c1ccc(=O)n(C)n1)c1nc2ccccc2[nH]1 (configuration not stated) | – | 89.1 µM (active)
CCOc1ccccc1/C=c1\sc2nc(-c3ccco3)nn2c1=O | – | 56.2 µM (active)
CCCCc1nn2c(=O)cc(COC(=O)c3cccc(NC(=O)COc4ccccc4)c3)nc2s1 | -5.96% | –
COc1cccc(NC(=O)CN(C)C(=O)/C=C/c2cn(-c3ccccc3)nc2-c2cccs2)c1 | -21.9% | –
CCOc1ccccc1C(=O)NC1(C(F)(F)F)NC(=O)N(CCc2ccc(OC)c(OC)c2)C1=O (configuration not stated) | -25.4% | –
Cc1cc(NC(=O)CSc2nnc(-c3ccco3)n2N)no1 | -18.8% | –

SMILES | activity change, negative = inhibition | Potency
CN(C)c1nc(Nc2ccc(Cl)c(Cl)c2)nc(N(C)C)n1 | – | 14.1 µM (active)
Cc1ccc(C)c(S(=O)(=O)N2CC(=O)Nc3ccccc32)c1 | – | 79.4 µM (active)
CC1CC(C)CN(C/C=C/c2ccccc2[N+](=O)[O-])C1 (configuration not stated) | -24.5% | –
CCN(CC)CCN(C(=O)c1cccc([N+](=O)[O-])c1)c1nc2ccc(OC)cc2s1 | -7.53% | –
CSc1nc(C)cc(SC(C(C)=O)C(=O)Nc2ccccc2)n1 (configuration not stated) | – | 56.2 µM (active)
COc1ccc(C2C(C(C)=O)=C(O)C(=O)N2c2nccs2)cc1 (configuration not stated) | -2.41% | –
COc1ccc(N2CCN(C(=O)CSc3nc4cc(OC)c(OC)cc4cc3C#N)CC2)cc1 | – | 56.2 µM (active)
COc1cc(C#Cc2ccc3cc(CCCO)oc(=O)c3c2)cc(OC)c1 | -33.8% | –
Cn1c(=O)c(=O)n(C)c2cc(NC(=O)c3ccccc3Br)ccc21 | -0.685% | –
COc1ccc(-c2nn(CC(=O)NC3CCCC3)c3c2cnc2ccc(F)cc23)cc1 | -9.67% | –
CCCCCCn1nnc2sc(-c3ccccc3)cc2c1=O | -6.6% | –
CCOC(=O)N1CCN(C(=O)C(=O)Nc2sc3c(c2C#N)CC(C)(C)OC3)CC1 | -9.02% | –
CCOC(=O)c1[nH]c(C)c(CCC(=O)N2CCN(c3ccccc3)CC2)c1C | -26.9% | –
CCC(=O)Nc1c(C(=O)N2CCN(c3ccc(F)cc3)CC2)oc2ccccc12 | -26.9% | –
CCc1nc2onc(C)c2c(=O)n1CC(=O)O | -23.5% | –
Cc1ccccc1CNC(=O)Cn1c(C)c2cnn(-c3ccccc3)c(=O)c2c1C | -6.71% | –
O=C(CN1CCCCCC1)Nc1c(Cl)cc(Cl)cc1Cl | -3.93% | –
CCc1cccc(NC(=O)CN(c2ccc(C)c(C)c2)S(=O)(=O)c2ccsc2C(=O)OC)c1 | -26.7% | –
O=C(CC(=O)c1cccnc1)c1ccccc1 | -10.3% | –
CCC(=O)N1CCc2cc(S(=O)(=O)NC(CC(C)C)C(=O)NCCc3cccc(C)c3)ccc21 (configuration not stated) | -1.67% | –
Cc1cc(NS(=O)(=O)c2ccc(NC(=O)c3ccccc3C)cc2)nc(C)n1 | 0% | –
O=C(NCCc1csc(-c2ccc(C(F)(F)F)cc2)n1)C(=O)Nc1ccc(F)c(Cl)c1 | -12.9% | –

SMILES | activity change, negative = inhibition | Potency
Cc1cc(C)cc(NC(=O)NC2CCCCCCC2)c1 | -2.76% | –
CC(=O)c1cccc(NC(=O)CSc2nc3c(c(=O)[nH]2)CCC3)c1 | -18.9% | –
CC1=C(C(=O)OCc2ccc(C)cc2)C(c2ccccc2Cl)CC(=O)N1 (configuration not stated) | -19.2% | –
COc1ccc(-c2cc3ncccc3cn2)cc1 | -16.9% | –
O=C(O)CCC(=O)NCc1ccc(C(=O)O)cc1 | -1.53% [at 57.1 µM] | –
CC(C)(C)N(CC#CCC(O)(c1ccccc1)C1CCCC1)CCO (configuration not stated) | – | 50.1 µM (active)
COc1ccc(NS(=O)(=O)c2cc(NC(=O)/C=C/c3cc(OC)c(OC)c(OC)c3)ccc2N2CCCCC2)cc1 | -34.4% | –
CN(C)C(=O)CSc1n[nH]c(-c2ccco2)n1 | -8.42% | –
COc1ccc(CC(=O)Nc2nc3n(n2)C(c2ccccc2)CC(=O)N3)cc1OC (configuration not stated) | -22.9% | –
C=CCOc1cccc(C2NC(=O)c3ccccc3O2)c1 (configuration not stated) | -17.8% | –
Cc1ccc(Cl)c(NC(=O)CN(C)CC(=O)Nc2ccc(F)c(F)c2F)c1Cl | – | 70.8 µM (active)
Cc1cccc(-n2c(N)c(C(=O)N3CCN(C)CC3)sc2=S)c1 | – | 79.4 µM (active)
COc1ccc(Cn2c(=O)n(-c3ccccc3C)c(=O)c3c4c(sc32)CN(C(C)=O)CC4)cc1 | -19.6% | –
COc1ccc(CNC(=O)CSc2n[nH]c(N)n2)cc1OC | -7.77% | –
CSc1nc(-c2ccccc2Cl)nc2c1Cc1c(CO)cnc(C)c1O2 | -27.5% | –
Oc1c(C(c2ccccn2)N2CCOCC2)ccc2cccnc12 (configuration not stated) | – | 17.8 µM (active)
CN(C)c1ccc(Nc2c3c4c(cccc4n(C)c2=O)C(=O)c2ccccc2-3)cc1 | – | 3.55 µM (active)
O=C(CN1CCSCC1)N/N=C/c1ccc(F)cc1F | – | 10 µM (active)
Cc1ccc(S(=O)(=O)n2nc(C)c(S(=O)(=O)N3CCCCCC3)c2C)cc1 | -26.2% | –
CN(Cc1ccccc1)c1ccc(-c2nc(-c3ccccc3)no2)cc1[N+](=O)[O-] | -8.94% | –
Cc1cccc(CCNC(=O)c2ccc3c(c2)nc2n3CCC(C)C2)c1 (configuration not stated) | 0.325% | –
Cc1cc(/C=N/n2cnnc2)c(C)n1-c1ccc2ncccc2c1 | -26.6% | –

SMILES | activity change, negative = inhibition | Potency
CCCn1c(=N)n(CC(O)COc2ccccc2OC)c2ccccc21 (configuration not stated) | -15.5% | –
CCOC(=O)c1c(S(=O)(=O)N2CCC(C(=O)NCc3ccccc3OC)CC2)c(C)n(C)c1C | -14% | –
C=CC[n+]1c(-c2ccc(C)cc2)csc1NNC(=O)Nc1ccccc1 | – | 28.2 µM (active)
COc1ccc(CCNC(=O)COC(=O)C2CC2C)cc1 (configuration not stated) | 7.09% | –
CCOc1cccc2sc(N3CCN(C(=O)C4CC4)CC3)nc12 | -8.44% | –
CN(C)S(=O)(=O)c1ccc(C(=O)N(Cc2cccnc2)c2nc3c(F)cc(F)cc3s2)cc1 | -19.2% | –
CCCCC(=O)OC1=CN(Cc2ccccc2)S(=O)(=O)c2ccccc21 | 44.4% | –
CCCCNc1ccc(-c2nc(-c3ccncc3)no2)cc1[N+](=O)[O-] | -17.5% | –
O=C(CCS(=O)(=O)c1cc(Br)cc2c1N(C(=O)C1CC1)CC2)Nc1ccc(Br)cc1F | -8.22% | –
Cc1ccc(NC(=S)NCCc2ccc(Cl)cc2)c(C)c1 | -19.4% | –
CCN(CC)S(=O)(=O)c1ccc(NC(=O)c2cnc(C)cn2)cc1 | 0.664% | –
COc1ccc(C(=O)c2c(C)c(CCC#N)n3ccccc23)c(OC)c1 | – | 35.5 µM (active)
O=C(NNC(=O)c1ccc(-c2ccccc2)cc1)Nc1ccccc1 | -2.1% | –
O=C(Cn1nnc(-c2ccc3c(c2)OCO3)n1)NCc1ccco1 | -8.12% | –
COC(=O)c1c(NC(=O)c2c(Cl)cnn2C)sc(C)c1C | -1.31% | –
CC1CN(C(=O)N2CCC(C(=O)NCc3ccco3)CC2)c2cc(Cl)ccc2O1 (configuration not stated) | -20.1% | –
CC1CCN(S(=O)(=O)c2nnc(NC(=O)COc3ccccc3F)s2)CC1 | -9.72% | –
CCOc1cc(C2C(C(=O)OC)=C(C)NC3=C2C(=O)c2ccccc23)ccc1O (configuration not stated) | – | 50.1 µM (active)
CCn1c2ccccc2c2cc(NC(=O)CNC)ccc21 | – | 1 µM (active)
COc1cccc(CNC(=O)Cn2ncn3c(cc4ccccc43)c2=O)c1 | -13.5% | –
Cc1sc2ncn(CC(=O)NCCN(C)C)c(=O)c2c1S(=O)(=O)N1CCC(C)CC1 | – | 22.4 µM (active)
COc1cccc(CNC(=O)C2CCN(S(=O)(=O)c3ccc4c(ccn4C)c3)CC2)c1 | -20.1% | –

SMILES | activity change, negative = inhibition | Potency
Cc1ccc(OCCn2c(CNc3ccccc3C)nc3ccccc32)cc1 | -10.9% | –
COCCCNC(=O)C1CC(=O)N(CCc2ccccc2)C1 (configuration not stated) | -5.84% | –
Cc1c(C(=O)Nc2cccc(Cl)c2)oc2ccc(S(=O)(=O)N3CCOCC3)cc12 | -11.9% | –
O=C(CSc1ncc(CO)n1Cc1ccc(Cl)cc1)NCc1ccc(F)cc1 | -18.5% | –
Cc1ccc2nc(-c3ccc(O)cc3)c(Nc3ccc4c(c3)OCO4)n2c1 | -18% | –
COc1ccc(-c2cc(=O)c3c(O)cc(O[C@@H]4O[C@H](CO[C@@H]5O[C@@H](C)[C@H](O)[C@@H](O)[C@H]5O)[C@@H](O)[C@H](O)[C@H]4O)cc3o2)cc1O | – | 20 µM (active)
COc1ccc(Cl)cc1NC(=O)C(C)Sc1nc2c(c(=O)[nH]1)CCCC2 (configuration not stated) | -10.9% | –
Cc1ccc(CNC(=O)CSc2c(C)cnc3c2c(=O)n(C)c(=O)n3C)cc1 | -0.325% | –
O=C(CN1CCN(c2ccc(F)cc2)CC1)Nc1cccc(C(F)(F)F)c1 | -25.8% | –
Cc1oc(-c2cccc(Cl)c2)[n+]([O-])c1C | – | 79.4 µM (active)
COc1ccc(S(=O)(=O)N2CCN(c3ccc(F)cc3)CC2)cc1-c1noc(C)n1 | -15.1% | –
CCN(CC)CCNc1ncnc2c1cnn2-c1cc(Cl)ccc1C | -26.6% | –
S=C(c1ccc(-c2ccccc2)o1)N1CCCCC1 | – | 20 µM (active)
CCOc1ccccc1N(CC)C(=O)c1cc2ccc3cccnc3c2[nH]1 | -20.1% | –
O=C(Nc1ccc2nc(SCC(=O)N3CCCc4ccccc43)sc2c1)c1ccc(Cl)cc1 | -9.27% | –
CCOc1ccc(-c2nnn(CC(=O)N3CCN(c4ccc(OC)cc4)CC3)n2)cc1OCC | -19% | –
Brc1ccccc1CN1CCC(Cc2ccccc2)CC1 | – | 0.794 µM (active)
CCOc1ccc(OCC)c(NS(=O)(=O)c2ccc3[nH]c(=O)ccc3c2)c1 | -14.2% | –
Cc1ccc2c(c1)c1c(c(=O)n(-c3ccccc3)c(=O)n1CC(=O)c1ccc(Cl)cc1)n2C | -6.21% | –
